Bioassay records deposited in PubChem by Broad Institute.
miR122 inh = activators of miR-122 sensor in Huh7 cells; Huh7 psiCHECK-miR122 Renilla luciferase sensor, 48 h; activation, % at 12.5 µM; 0.14% of 340,000 active;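 active = mean activation of 30% or more, with every replicate also reaching 30%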;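 note: higher luciferase signal means stronger suppression of miR-122 activity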
A number is an active result; 0 = inactive. Shown is part of a subset that was picked to be rich in hits.

SMILES	miR122 inh
C[C@H]1CN([C@@H](C)CO)C(=O)c2cccc(NC(=O)NC3CCCCC3)c2O[C@@H]1CN(C)Cc1ccc(C(F)(F)F)cc1	0
CC(=O)N(C)C[C@H]1Oc2cc(C#C[C@H](C)O)ccc2S(=O)(=O)N([C@H](C)CO)C[C@H]1C	0
C[C@@H]1CN([C@@H](C)CO)C(=O)c2cc(/C=C/c3ccccc3)cnc2O[C@@H]1CN(C)C(=O)c1ccncc1	0
COc1ccc(C#Cc2ccc3c(c2)O[C@@H](CN(C)C(=O)NC2CCCCC2)[C@@H](C)CN([C@@H](C)CO)S3(=O)=O)cc1	0
CCCN1C[C@H](C)[C@H](OC)CN(C)C(=O)c2ccc(NC(=O)COC)cc2OC[C@H]1C	0
CCC(=O)Nc1ccc2c(c1)C(=O)N(C)C[C@@H](OC)[C@H](C)CN(Cc1ccccc1OC)[C@H](C)CO2	0
C[C@@H]1CN([C@@H](C)CO)S(=O)(=O)c2ccc(C#Cc3ccncc3)cc2O[C@@H]1CN(C)C(=O)C1CCCCC1	0
C/C=C/c1ccc2c(c1)O[C@H](CN(C)C(=O)c1cccnc1)[C@@H](C)CN([C@@H](C)CO)S2(=O)=O	0
O=C(C[C@@H]1C[C@H]2c3cc(NS(=O)(=O)c4ccc(F)cc4)ccc3O[C@H]2[C@H](CO)O1)NCc1ccc(-c2ccccc2)cc1	0
C[C@H](CO)N1C[C@H](C)[C@@H](CN(C)C(=O)c2ccncc2)Oc2cc(C#C[C@@H](C)O)ccc2S1(=O)=O	0
C[C@@H]1CN([C@@H](C)CO)C(=O)c2cc(C#CCc3ccccc3)cnc2O[C@H]1CN(C)C(=O)C1CCCCC1	0
C[C@H](CO)N1C[C@H](C)[C@@H](CN(C)Cc2ccc(C(F)(F)F)cc2)Oc2c(NC(=O)C3CCCCC3)cccc2C1=O	0
CC(=O)N1[C@@H](CO)[C@H](c2ccccc2)[C@@H]1CNC(=O)CN1CCOCC1	0
CCc1ccc(-c2cc(C(=O)NCc3ccccn3)c3ccccc3n2)cc1	0
CC(C)CC#Cc1cnc2c(c1)C(=O)N([C@@H](C)CO)C[C@@H](C)[C@@H](CN(C)C(=O)NC1CCCC1)O2	0
O=C(NC(Nc1ncc(S(=O)(=O)c2ccc([N+](=O)[O-])cc2)s1)(C(F)(F)F)C(F)(F)F)c1ccc(Cl)cc1	44
C[C@@H]1CN([C@@H](C)CO)C(=O)c2cc(C#Cc3ccccn3)cnc2O[C@@H]1CN(C)Cc1cccnc1	0
C[C@@H]1CN([C@@H](C)CO)S(=O)(=O)c2ccc(C#Cc3ccccc3F)cc2O[C@@H]1CN(C)C(=O)c1ccc2c(c1)OCO2	41
Cc1ccc(S(=O)(=O)NCC[C@@H]2CC[C@@H](NC(=O)c3cnccn3)[C@H](CO)O2)cc1	0
C[C@@H]1CN([C@@H](C)CO)S(=O)(=O)c2ccc(C#Cc3ccccc3)cc2O[C@@H]1CN(C)C(=O)Nc1ccc2c(c1)OCO2	0
C[C@@H]1CN([C@@H](C)CO)C(=O)c2cc(C3=CCCCC3)cnc2O[C@H]1CN(C)Cc1ccccc1C(=O)O	0
CCC(=O)N(C)C[C@H]1Oc2ncc(C#Cc3ccc(OC)cc3)cc2C(=O)N([C@H](C)CO)C[C@@H]1C	0
Cc1cc(C)c2c(c1)/C(=C/C(=O)c1ccc(Br)s1)C(=O)N2	43
COC(=O)c1c(N)nc(C)n1-c1ccc(OC)cc1	33.8
CO[C@@H]1CN(C)C(=O)c2ccc(NC(=O)Nc3ccccc3)cc2OC[C@@H](C)N(C(C)=O)C[C@@H]1C	0
SMILES	miR122 inh
C[C@H]1CN([C@@H](C)CO)S(=O)(=O)c2ccc(-c3ccccc3)cc2O[C@H]1CN(C)Cc1ccccc1C(=O)O	0
C[C@@H]1CN([C@@H](C)CO)C(=O)Cc2cc(NC(=O)Nc3ccc(C(F)(F)F)cc3)ccc2O[C@H]1CN(C)Cc1ccc(Oc2ccccc2)cc1	35
Cc1cc(C)nc(NS(=O)(=O)c2ccc(NC(=S)NC(=O)C3CCCC3)cc2)n1	62
C[C@H](CO)N1C[C@H](C)[C@@H](CN(C)C)Oc2ncc(C#CC3CC3)cc2C1=O	0
CC(=O)N(C)C[C@@H]1[C@@H](c2ccc(-c3cccc(C#N)c3)cc2)[C@H](CO)N1C(C)=O	91.7
C[C@@H]1CN([C@@H](C)CO)C(=O)c2cc(C#CC3CC3)cnc2O[C@H]1CN(C)C	0
C[C@@H]1CN([C@@H](C)CO)C(=O)Cc2cc(NC(=O)Nc3ccc(C(F)(F)F)cc3)ccc2O[C@@H]1CN(C)C(=O)Nc1cccc2ccccc12	0
COCC#Cc1cnc2c(c1)C(=O)N([C@@H](C)CO)C[C@@H](C)[C@@H](CN(C)C(=O)C1CCOCC1)O2	0
C[C@@H]1CN([C@@H](C)CO)S(=O)(=O)c2ccc(-c3ccncc3)cc2O[C@H]1CN(C)Cc1ccccn1	0
CNC[C@@H]1Oc2cc(C#CCC3CCCC3)ccc2S(=O)(=O)N([C@@H](C)CO)C[C@@H]1C	0
CC(=O)N(C)C[C@H]1Oc2cc(C#CC3(O)CCCC3)ccc2S(=O)(=O)N([C@H](C)CO)C[C@H]1C	0
C[C@H](CO)N1C[C@H](C)[C@@H](CN(C)Cc2ccc(C(F)(F)F)cc2)Oc2c(NC(=O)c3cnccn3)cccc2C1=O	0
COCC#Cc1cnc2c(c1)C(=O)N([C@H](C)CO)C[C@H](C)[C@H](CN(C)S(=O)(=O)c1cccc(OC)c1)O2	0
CCCN(C)C[C@@H]1Oc2cc(C#CC3(O)CCCC3)ccc2S(=O)(=O)N([C@H](C)CO)C[C@@H]1C	0
Cc1sc2ncnc(N/N=C/c3ccccc3O)c2c1C	37
CCOC(=O)CSc1nc2ccccc2c(=O)n1CC1CCC(C(=O)NCc2ccco2)CC1 (configuration not stated)	0
C[C@H]1CN([C@@H](C)CO)S(=O)(=O)c2ccc(C#Cc3ccccc3F)cc2O[C@H]1CN(C)C(=O)Cc1ccccc1	0
CC(C)CC#Cc1cnc2c(c1)C(=O)N([C@@H](C)CO)C[C@H](C)[C@@H](CN(C)CC1CCOCC1)O2	0
C[C@H](CO)N1C[C@H](C)[C@@H](CN(C)C(=O)Nc2ccccc2)Oc2cc(C#Cc3ccccc3)ccc2S1(=O)=O	0
O=C(c1cccnc1)N1C[C@H]2[C@@H](c3ccccc31)[C@H](CO)N2C(=O)Nc1ccccc1Cl	40
COc1ccc(NC(=O)Nc2cccc3c2O[C@H](CN(C)Cc2ccc4c(c2)OCO4)[C@@H](C)CN([C@@H](C)CO)C3=O)cc1	0
COCC#Cc1ccc2c(c1)O[C@@H](CN(C)C(C)=O)[C@@H](C)CN([C@@H](C)CO)S2(=O)=O	0
COc1ccc(C#Cc2ccc([C@@H]3[C@@H](CO)N4CCCCN(C(=O)Nc5ccccc5)C[C@H]34)cc2)cc1	34
CCCC#Cc1cnc2c(c1)C(=O)N([C@@H](C)CO)C[C@@H](C)[C@H](CN(C)Cc1cccnc1)O2	0
C[C@H]1CN([C@@H](C)CO)S(=O)(=O)c2ccc(/C=C/c3ccccc3)cc2O[C@H]1CN(C)C(=O)Nc1cccc(F)c1	0
COc1ccc(S(=O)(=O)N(C)C[C@@H]2Oc3cc(-c4ccccc4OC)ccc3S(=O)(=O)N([C@@H](C)CO)C[C@@H]2C)cc1	0
COCC#Cc1ccc2c(c1)O[C@@H](CN(C)Cc1cncnc1)[C@H](C)CN([C@@H](C)CO)S2(=O)=O	0
CCCN(C)C[C@@H]1Oc2ncc(-c3cccc(C(F)(F)F)c3)cc2C(=O)N([C@H](C)CO)C[C@@H]1C	0
